# Bioassay records: PubChem BioAssay, several laboratories
# In the library only some 1.7% were active in any assay of this set; here they are far more common.
# Measles CPE: protection of cells from measles virus | Measles virus-infected cells, CPE protection, absorbance | protection (pct of control), % at 4 µM | 140,000 compounds, 1.5% hits | AID 841; in the data active = protection mostly above about 24%, no sharp cut-off; inactive = mostly below about 26%
# LYP inh 2: LYP (human) phosphatase inhibition; Q9Y2R2; recombinant LYP catalytic domain, DiFMUP fluorescence; inhibition, % at 2 µM; 96,000 compounds, 0.21% hits; AID 640;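 active = inhibition at 2 µM at or above a set limit, the screen mean plus 3 SD, cut at about 24% in these data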;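 also: 0% = DMSO with enzyme and 100% = enzyme fully blocked by orthovanadate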
# sEH act: soluble epoxide hydrolase (human) activation; activation, % at 2 µM; purified human sEH enzymatic activity, activator screen; 91,000 compounds, 0.04% hits; in the data active = activation above about 37%
# Target sequence (P34913 whole entry, looked up): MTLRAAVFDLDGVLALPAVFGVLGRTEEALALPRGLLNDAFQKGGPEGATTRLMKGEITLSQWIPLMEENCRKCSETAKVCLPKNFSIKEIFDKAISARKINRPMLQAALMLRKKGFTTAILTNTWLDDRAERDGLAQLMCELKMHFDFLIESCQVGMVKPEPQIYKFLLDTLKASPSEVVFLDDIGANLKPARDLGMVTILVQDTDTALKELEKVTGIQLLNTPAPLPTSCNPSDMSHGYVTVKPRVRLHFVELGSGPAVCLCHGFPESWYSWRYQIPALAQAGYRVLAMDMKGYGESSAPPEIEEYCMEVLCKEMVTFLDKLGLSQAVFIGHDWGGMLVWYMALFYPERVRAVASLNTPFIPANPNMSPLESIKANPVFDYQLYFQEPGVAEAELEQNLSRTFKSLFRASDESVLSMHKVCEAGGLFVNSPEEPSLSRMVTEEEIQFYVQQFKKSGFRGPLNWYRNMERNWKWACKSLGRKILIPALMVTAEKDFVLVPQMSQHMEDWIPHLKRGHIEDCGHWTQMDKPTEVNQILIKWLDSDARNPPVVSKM
# sEH inh: blocks human soluble epoxide hydrolase activity; AID 707; P34913; inhibition, % at 2 µM; recombinant human sEH enzymatic activity assay; 91,000 compounds, 0.34% hits; in the data active = inhibition above about 80%
# PTPN22 act: increases human PTPN22 phosphatase activity; recombinant LYP, DiFMUP fluorescence; 0 = plate median, 100 = signal doubled; activation, % at 2 µM; 96,000 compounds, 0.11% hits;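 active = activation at 2 µM above a set limit, the mean plus 5 SD, cut at about 37% in these data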
# LYP act confirm: LYP (PTPN22) phosphatase activation confirmation; shares compounds with PTPN22 act; Recombinant LYP, DIFMUP fluorescence; zero set by plate's median compound well; activation, % at 2 µM; 100 tested, under 10 active; call rule not given here
# The depositor's hits bear a star; nt = not tested or not shown.
SMILES,Measles CPE,LYP inh 2,sEH act,sEH inh,PTPN22 act,others
N#Cc1c(NC(=O)c2ccc(Cn3cc(Br)cn3)o2)sc2c1CCCCC2,23,5,1,1,-4,
COc1cc2nc(SCC(N)=O)n(CCC3=CCCCC3)c(=O)c2cc1OC,30,-42,3,-3,41*,LYP act confirm=-3
C=CCOC(=O)CCC(=O)Nc1cccc2ccccc12,17,nt,nt,nt,nt,
Nc1nc(SCC(=O)NCC2CCCO2)n[nH]1 (stereo unspecified),8,5,-1,-4,-7,
Cc1ccc(C)c(NC(=O)COC(=O)CC2c3ccccc3CCN2S(=O)(=O)c2ccc(F)cc2)c1 (stereo unspecified),1,nt,nt,nt,nt,
CC(C)(C)SCCNC(=O)Nc1ccccc1,35*,nt,nt,nt,nt,
C=CCN(c1ccccc1Cl)S(=O)(=O)c1cccc(C(=O)NCCc2ccc(OC)cc2)c1,13,nt,nt,nt,nt,
CCCCn1c(SCC(=O)Nc2nnc(CC)s2)nc2c1c(=O)n(C)c(=O)n2C,8,10,2,-3,-11,
Cn1c(N=NC(=O)c2ccccc2)c(O)c2ccccc21,5,nt,nt,nt,nt,
CS(=O)(=O)c1cnc(-c2ccccc2)nc1Oc1ccc(F)cc1,5,-36,2,0,42*,LYP act confirm=-9
COc1ccc(NC(=O)CSc2nc(C)c3c(c2C#N)CCCC3)cc1,0,-44,-14,17,47*,LYP act confirm=3
O=C(NC(=S)NCc1ccccc1)C1CCCCC1,20,-35,11,-8,39*,LYP act confirm=4
CC(C)(C)NCCCCOc1ccc(F)cc1,3,-43,7,-5,40*,LYP act confirm=-2
O=C(Nc1cccc(Br)c1)c1ccc(Cl)c(S(=O)(=O)N2CCOCC2)c1,12,-1,-95,95*,1,
O=C(NNC1=C(C(=O)C(F)(F)F)CCC1)c1ccc(Cl)cc1,10,-40,1,-1,45*,LYP act confirm=0
O=S(=O)(NC1CCCCC1Oc1ccccc1)c1ccccc1 (stereo unspecified),13,nt,nt,nt,nt,
CC1CCN(c2nc3c(c(=O)[nH]c(=O)n3C)n2Cc2ccccc2)CC1,8,-2,-14,13,1,
COC(=O)c1sccc1NC(=O)c1ccc(C)s1,8,-50,-2,4,43*,LYP act confirm=2
O=C(CCCOc1ccc(Cl)cc1Cl)NNC(=O)c1ccc(NC(=O)c2ccccc2)cc1,10,nt,nt,nt,nt,
Cc1c(-c2nc(N)nc(Nc3ccccc3)n2)oc2ccccc12,4,-37,-2,1,37*,LYP act confirm=-1
COC(=O)c1sc(NC(=O)CSc2nncs2)c(C(=O)OC)c1C,31*,-8,8,-10,8,
COc1ccc(NS(=O)(=O)c2ccc(O)c(NC(=O)c3cc4c(C)nn(-c5ccc(F)cc5)c4s3)c2)cc1,7,nt,nt,nt,nt,
CCN(CC)C1=N/C(=C\c2ccc(OC)cc2)C(=O)N1c1ccccc1,69*,nt,nt,nt,nt,
CCN(CC)S(=O)(=O)c1csc(C(=O)OCC(=O)c2ccccc2)c1,7,2,-2,3,-5,
COc1ccccc1/C=C/C(=O)N1CCOCC1,2,-4,9,-7,2,
SMILES,Measles CPE,LYP inh 2,sEH act,sEH inh,PTPN22 act,others
Cc1ccnc(N2C(=O)C3C4CC(C(Br)C4Br)C3C2=O)c1 (stereo unspecified),3,4,10,-7,1,
O=C(NC(=S)NC(c1ccccc1)c1ccncc1)c1ccccc1 (stereo unspecified),11,nt,nt,nt,nt,
Brc1ccc(CNCc2cccs2)cc1,19*,nt,nt,nt,nt,
CCc1ccccc1NC(=O)CC(O)(C(=O)OC)C(F)(F)F (stereo unspecified),21,-37,5,-2,37*,LYP act confirm=-4
COc1cc(C(=O)NNC2=CC(=O)CC(C)(C)C2)cc(OC)c1OC,6,nt,nt,nt,nt,
O=S(=O)(c1ccc2nc(COc3ccc(Cl)cc3Cl)[nH]c2c1)N1CCOCC1,53*,10,-24,23,-12,
COc1ccccc1C(=O)Nc1ccccc1C(=O)N1CCCC1,10,2,2,-3,0,
c1ccc2c(c1)ncn2Cc1nnc2sc(-c3ccncc3)nn12,12,-56,4,-3,51*,LYP act confirm=7
Cc1ccc(CN2CCNC2=O)cc1,10,-10,10,-10,14,
O/C(=C\Sc1nnc(Cc2ccccc2)o1)c1ccc(F)cc1,6,-9,6,-7,8,
COC(=O)c1ccc(N(C(=O)c2ccco2)C(C(=O)NC2CCCC2)c2ccco2)cc1 (stereo unspecified),6,1,18,-15,0,
O=C(COc1ccc(Br)cc1CNCCCN1CCOCC1)Nc1ccccc1,0,nt,nt,nt,nt,
O=C(NCCCc1ccccc1)Nc1cccc(Cl)c1,4,nt,nt,nt,nt,
COc1cc(COCC(O)CN2CCOCC2)cc(OC)c1OC (stereo unspecified),32*,-5,4,-6,3,
CCOC(=O)/C(=C\c1cccc(O)c1)c1nc2sc(C)c(C)c2c(=O)[nH]1,7,nt,nt,nt,nt,
O=c1[nH]c(SCc2nc3ccccc3c(=O)n2-c2ccccc2)nc2ccccc12,5,nt,nt,nt,nt,
O=C(CCn1c(=O)[nH]c2ccsc2c1=O)N1CCN(Cc2ccc3c(c2)OCO3)CC1,2,-40,5,-4,45*,LYP act confirm=-2
CCC(C)OC(=O)C1C(c2ccccc2)C(C(=O)O)C1c1ccccc1 (stereo unspecified),3,-38,29,-32,40*,LYP act confirm=-10
NC(=S)Nn1c(-c2ccccc2)nc2ccccc2c1=O,11,nt,nt,nt,nt,
Cc1ccc(C)c(OCC(=O)N/N=C/c2c(C)nn(-c3ccccc3)c2Cl)c1,4,28*,-5,4,-29,
Cc1ccccc1NC(=O)CN1C(=O)S/C(=C\c2cccn2-c2cccc(C(=O)O)c2)C1=O,38,-3,-8,11,8,
COC(=O)[C@H](Cc1ccccc1)NC(=O)NCc1ccc(S(N)(=O)=O)cc1,6,-48,nt,nt,44*,LYP act confirm=6
CC(=O)c1c(C)n(C)c2ccc(O)cc12,39*,-9,-10,11,7,
CC(C)c1ccc(C(=O)NNC(=O)C2CC=CCC2C(=O)O)cc1 (stereo unspecified),29*,nt,nt,nt,nt,
COC(=O)C1=C(CSc2nncn2C)NC(=O)NC1c1ccc(F)cc1 (stereo unspecified),7,-46,8,-6,50*,LYP act confirm=6
SMILES,Measles CPE,LYP inh 2,sEH act,sEH inh,PTPN22 act,others
COc1ccc(S(=O)(=O)N2CCCN(CC(=O)C(C)(C)C)CC2)cc1,48*,8,6,-8,-7,
CCCCC(=O)NCCNC(=O)c1cc(OCC(F)(F)F)ccc1OCC(F)(F)F,4,-41,10,-9,38*,LYP act confirm=-1
CCC(=O)NC(C)C(c1cccs1)N1CCN(c2ccccc2)CC1 (stereo unspecified),8,-48,8,-6,43*,LYP act confirm=4
COC(=O)c1ccc(C(c2c(N)n(CC(C)C)c(=O)[nH]c2=O)N2CCN(c3ccccc3)CC2)cc1 (stereo unspecified),2,6,13,-15,-5,
O=C(CN1C(=O)NC2(CCCCCCC2)C1=O)NC1CCCc2ccccc21 (stereo unspecified),7,nt,nt,nt,nt,
COc1ccc(NC(=O)CCN2CCCC(C)C2)cc1 (stereo unspecified),41*,-12,6,-8,7,
